Source: PubChem BioAssay
The source made the active and inactive calls.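 The calls were made as follows: active = viability at or under a set limit in both replicates, limit being median viability minus 3 SD (cut at about 48% in these data, passing the limit was not always enough); inconclusive = at or under the limit in just one replicate; inactive = at or above the limit in both replicates.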

Experiment: growth inhibitors of H69AR lung tumor, primary screen, human, duplicate replicates (AID 580);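 also: 100% = mean luminescence of untreated wells and 0% = no signal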
Settings: H69AR lung tumor cells viability, ATP luminescence, 72 h; at 10 µM; active compounds read low
With `COC(=O)CCn1nnc(-c2ccc(C)cc2)n1` the viability was 94.1% (inactive). For `COC(=O)CCC(=O)CN`, the viability was 88.6% (inactive). With `O=C(Nc1ccc(N2CCCC2)cc1)c1cccc(F)c1` the viability was 25.8% (active). In the case of `Cc1nc(-c2coc3cc(OCC(=O)O)ccc3c2=O)cs1`, the viability is reported as 90.5% (inactive). In the case of `CCN1CCc2c(C#N)c(N3CCCCC3)nc(NCc3ccccc3)c2C1`, the viability is reported as 16.3% (active). With `Cc1ccc(S(=O)(=O)N2CCCN(S(=O)(=O)C3CCS(=O)(=O)C3)CC2)cc1` (stereo not given) the viability was 99.1% (inactive). With `COc1nc(NCCc2ccc(OC)c(OC)c2)nc(NC(C)(C)CO)n1` the viability was 95.5% (inactive). In the case of `O=C(O)c1cc(-c2ccccc2)nc2ccccc12`, the viability is reported as 76.7% (inactive). In the case of `Cc1nc2ccc(C(=O)O)cc2c2c1CC(C)S2` (stereo not given), the viability is reported as 90.8% (inactive). With `COC(=O)c1ccc(COC(=O)c2c(C)nn(Cc3ccccc3Cl)c2Cl)o1` the viability was 86.2% (inactive). For `CSc1nnc(-c2cnccn2)n1Cc1ccccc1`, the viability was 102% (inactive). With `COCCNC(=O)C(c1ccc(C)o1)N(Cc1cccs1)C(=O)c1snc(C(N)=O)c1N` (stereo not given) the viability was 86.4% (inactive). With `COc1ccc(CCNC(=O)CSCc2n[nH]c(=O)[nH]2)cc1OC` the viability was 88.5% (inactive). With `CCCOc1cccc(C(=O)Nc2cc(NC(=O)c3ccco3)ccc2OC)c1` the viability was 85% (inactive). In the case of `Cc1cc(S(=O)(=O)N2CCN(c3ccccc3C)CC2)ccc1F`, the viability is reported as 79.5% (inactive). For `O=S(=O)(c1ccc(Br)s1)N1CCN(c2ccccc2)CC1`, the viability was 87.6% (inactive). For `O=C(CSCc1ccc(F)cc1)NC1CCCC1`, the viability was 95.8% (inactive). With `Cc1cc(NCC2CCCO2)n2c(nc3ccccc32)c1C#N` (stereo not given) the viability was 71% (inactive). In the case of `Cc1nc(NC2=NCN(CCCN3CCOCC3)CN2)nc2c(C)cccc12`, the viability is reported as 53.4% (inactive). With `Cc1nnc(NC(=O)CCC(=O)N2CCC(C)CC2)s1` the viability was 90.8% (inactive). With `CCC(=O)Nc1ccc(NC(=O)c2ccccn2)cn1` the viability was 98.2% (inactive). For `Cc1cccc(N2CCN(C(=O)C3CCCN(S(=O)(=O)c4c(C)noc4C)C3)CC2)c1C` (stereo not given), the viability was 81.9% (inactive). For `CCOC(=O)C1CCCN(CC(=O)NC2CC2)C1` (stereo not given), the viability was 88.2% (inactive). In the case of `Cc1ccc(C)c(N(CC(=O)NC2CCCC2)C(=O)CCCC(=O)Nc2ccccn2)c1`, the viability is reported as 102% (inactive). With `O=C1C2ON(c3ccc(Cl)cc3)C(c3ccco3)C2C(=O)N1c1ccccc1` (stereo not given) the viability was 100% (inactive). For `CC1=Nn2c(nnc2-c2ccccc2)SC1`, the viability was 95.2% (inactive). In the case of `O=C(NCCN1CCOCC1)C1CCC(=O)N1Cc1ccccc1Cl` (stereo not given), the viability is reported as 90% (inactive). In the case of `C=CCNC(=O)C1CC(=O)N(c2ccc(OCC(=O)Nc3ccc(OC)cc3)cc2)C1` (stereo not given), the viability is reported as 108% (inactive). For `Cc1ccccc1-n1c(SCc2c(C)noc2C)nnc1-c1ccncc1`, the viability was 87.4% (inactive). In the case of `c1cc2c(cc1Nc1nc(-c3ccc4c(c3)OCO4)cs1)OCCO2`, the viability is reported as 90.5% (inactive). In the case of `CC(=O)OC1CSc2nc3ccccc3n2C1` (stereo not given), the viability is reported as 93.4% (inactive). With `CCOC(=O)c1cc(-c2ccccc2)sc1N` the viability was 81.3% (inactive). For `CC1(C)CC(=O)C2=C(C1)NC(=O)CC2C(=O)NCc1ccc(F)cc1` (stereo not given), the viability was 111% (inactive). For `Cc1ccc2nc(-c3ccc4c(c3)OCCO4)cc(C(=O)O)c2c1`, the viability was 101% (inactive). With `Cn1nc(-c2ccc(N3CCCCC3)c(NC(=O)c3ccco3)c2)c2ccccc2c1=O` the viability was 32.3% (active). With `Cc1[nH]nc2c1C(=O)CCC2` the viability was 101% (inactive). In the case of `COc1cc(C(=O)N(C)c2nnc(-c3cccnc3)s2)cc(OC)c1OC`, the viability is reported as 82.7% (inactive). For `Cc1noc(C)c1CSc1nc2ccccc2s1`, the viability was 67.8% (inactive). In the case of `O=S1(=O)CCC(N=Cc2cc(Br)ccc2O)C1` (stereo not given), the viability is reported as 78.1% (inactive). In the case of `CC(C)(C)C1=Nn2c(nnc2-c2n[nH]c3c2CCC3)SC1`, the viability is reported as 85.9% (inactive).
